# N-glyco inh – increase of ERlucT glycosylation luciferase signal, primary screen, N-linked glycosylation inhibitor project, D54 ERlucT cells, luminescence, set 2; reporter increase, % at 12.5 µM; 0.23% of 360,000 active; D54 ERlucT glycosylation luciferase reporter, 24 h; percent of 100 nM tunicamycin response;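 active means mean luciferase reporter signal, scaled so untreated is 0 and the glycosylation-blocking control 100, at or above a set limit in every replicate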;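 further: luciferase carries N-glycosylation sites so blocking glycosylation raises the light; 0% = median of neutral control wells and 100% = median of 100 nM tunicamycin wells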
# CDK5 p35 inh – inhibitors of human CDK5/p35 kinase, primary screen, biochemical, single concentration. Cyclin-dependent kinase 5 (Homo sapiens) + Cyclin-dependent kinase 5 activator 1 (Homo …. Recombinant CDK5/p35, ADP-Glo luminescence, 60 min. inhibition, % at 10 µM. 0.01% of 330,000 active;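 active means highest replicate inhibition of at least 50% and at least 75% of replicates reaching 50%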;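 further: plate controls were DMSO neutral control for no effect and GW8510 at 10 µM for full effect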
# Target sequence (Q00535 whole entry, looked up): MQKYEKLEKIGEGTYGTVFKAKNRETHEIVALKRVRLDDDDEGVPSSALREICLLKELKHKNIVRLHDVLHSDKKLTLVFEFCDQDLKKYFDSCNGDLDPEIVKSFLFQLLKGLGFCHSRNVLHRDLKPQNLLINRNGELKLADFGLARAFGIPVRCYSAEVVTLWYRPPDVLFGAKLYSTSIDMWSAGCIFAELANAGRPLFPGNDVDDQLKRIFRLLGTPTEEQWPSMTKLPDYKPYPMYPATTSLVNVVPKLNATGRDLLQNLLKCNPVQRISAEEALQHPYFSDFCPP
# Target sequence (Q15078 whole entry, looked up): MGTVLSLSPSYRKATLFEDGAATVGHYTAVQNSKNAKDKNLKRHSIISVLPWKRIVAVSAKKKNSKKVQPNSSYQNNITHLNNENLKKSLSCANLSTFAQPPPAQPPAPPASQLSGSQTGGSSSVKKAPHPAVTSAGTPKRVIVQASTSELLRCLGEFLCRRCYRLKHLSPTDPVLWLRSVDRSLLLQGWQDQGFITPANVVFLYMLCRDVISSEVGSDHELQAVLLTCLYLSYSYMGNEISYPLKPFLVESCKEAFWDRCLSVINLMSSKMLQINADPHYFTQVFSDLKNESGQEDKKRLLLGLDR
# CASP6 VEID inh – human caspase-6 inhibitors, primary screen, biochemical, VEID-R110 fluorescence, single point, set 2. inhibition, % at 12.5 µM. 0.53% of 350,000 active. purified caspase-6, Z-VEID-R110 cleavage fluorescence;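 active means mean inhibition across replicates at least about 35%, with every replicate also reaching that limit, limit read from the data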;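 further: 0% = median of neutral control wells and 100% = no fluorescence left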
# ALR inh – inhibitors of human ALR sulfhydryl oxidase, primary screen, biochemical, H2O2 detection, HRP-luminol luminescence, single point. purified ALR, DTT oxidation. inhibition, % (test concentration not listed). 3.8% of 290,000 active. AID 485317, 2010;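 active means mean replicate inhibition above about 79%, with every replicate also reaching it, limit read from the data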
# NSD2 inh – NSD2 histone methyltransferase inhibitors, primary screen, biochemical, AlphaScreen, single concentration, set 2. AID 743445, 2014. 0.54% of 310,000 active. inhibition, % at 12.5 µM. Histone-lysine N-methyltransferase NSD2 (Homo sapiens), O96028. NSD2 peptide methylation, 120 min; in the data active means inhibition above about 50%
# Mot1-301 SUMO – yeast Mot1-301 growth rescue at high temperature, primary screen, SUMOylation pathway inhibitor project, S. cerevisiae, ATP luminescence, 38.5C; growth rescue, % at 18.8 µM; S. cerevisiae Mot1-301 growth rescue; percent above DMSO median, 100 means doubled; 1% of 320,000 active;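 active means every valid replicate shows activation above 250% relative to neutral control wells; inactive means the rest, any valid replicate at or below 250%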;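 further: OY570 slx delta 5 strain wells were the positive control but not used for scaling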
# The depositor's hits bear a star; . = no result shown. Most compounds without a hit are left out; they make up all but 3.9% or so of the library.
SMILES,N-glyco inh,CDK5 p35 inh,CASP6 VEID inh,ALR inh,NSD2 inh,Mot1-301 SUMO
Cn1c(C(=O)O)c(CC(=O)N2CCC(Cc3ccccc3)CC2)c2ccccc21,-2.1,-1.3,3.8,7.5,1.9,892.7*
O=C(COC(=O)c1ccc([N+](=O)[O-])o1)NC1CCCCC1,-0.3,-0.2,35.8*,.,5.4,-7.3
COc1ccc(NC(=O)Nc2ccc3c(c2)C(=O)N([C@H](C)CO)C[C@@H](C)[C@H](CN(C)S(=O)(=O)c2ccc(Cl)cc2)OCCCC[C@H](C)O3)cc1,.,.,1.9,.,.,.
COc1cc(C(=O)N/N=C(\Cc2ncc[nH]2)c2ccccc2)cc(OC)c1OC,0.1,2.3,2.5,20.2,-6.0,.
CN1C(=O)C(CC(=O)O)S/C1=N\N=C\c1ccc(O)cc1O (centres undefined),2.5,-0.1,4.5,84.7*,0.7,-16.7
Cc1ccc(CN2CCCC(C(=O)N3CCCC3)C2)cc1 (centres undefined),-0.7,0.4,1.4,-7.2,-1.1,-7.9
O=[N+]([O-])c1ccc(NN=Cc2cccc(O)c2)nc1,-4.4,36.6,0.8,.,1.6,.
CC(=O)Nc1ccc(NC(=O)CC2Nc3cccc4cccc(c34)NC2=O)cc1 (centres undefined),2.6,0.1,.,85.7*,7.5,-16.6
CC(=O)c1ccc(Sc2ccccc2N)c([N+](=O)[O-])c1,-0.3,-1.3,1.1,60.1,5.4,-17.1
CO[C@H]1CN(C)C(=O)c2cc(NC(=O)Nc3cc(F)ccc3F)ccc2OC[C@H](C)NC[C@@H]1C,.,.,-3.3,.,.,.
C[C@H](CO)N1C[C@H](C)[C@H](CN(C)C(=O)c2ccc(F)cc2)Oc2cc(C3=CCCCC3)ccc2S1(=O)=O,.,.,0.2,.,.,.
CCOC(=O)c1c(N)sc(C(=O)N(CC)CC)c1C,1.4,-1.4,-4.1,95.6*,5.0,-4.5
O=C(Cc1ccccn1)NCC[C@@H]1CC[C@@H](NC(=O)Nc2ccc(F)cc2)[C@H](CO)O1,.,.,-3.9,.,.,.
N#CCSCC(=O)Nc1ccc(Cl)cc1,1.1,-2.1,.,98.5*,-6.1,-4.0
COc1ccc(-c2cnc3c(c2)C(=O)N([C@H](C)CO)C[C@H](C)[C@@H](CN(C)C(=O)NC2CCCC2)O3)cc1,.,.,1.4,.,.,.
O=C(C[C@@H]1C[C@@H]2c3cc(NC(=O)C4CCC4)ccc3O[C@@H]2[C@@H](CO)O1)NCc1cc(F)ccc1F,.,.,2.4,.,.,.
Cc1cc(N2C(=O)C(O)=C(C(=O)c3cc4ccccc4o3)C2c2ccc([N+](=O)[O-])cc2)no1 (centres undefined),0.5,.,25.4,97.7*,.,2.3
N#Cc1c(NC(=O)c2ccc(Cn3cc(Br)cn3)o2)sc2c1CCCCC2,-1.5,1.2,.,-7.2,-2.3,9.2
COc1ccc(-c2noc(CN(C)S(=O)(=O)c3ccccc3)n2)cc1OC,-1.8,1.0,.,96.6*,0.5,1.2
Cc1ccc(S(=O)(=O)Nc2ccc3c(c2)C(=O)N([C@H](C)CO)C[C@H](C)[C@H](CN(C)C(=O)Nc2c(C)noc2C)OCCCC[C@@H](C)O3)cc1,.,.,1.2,.,.,.
COc1ccccc1NC(=O)N1[C@H](CO)[C@H](c2ccccc2)[C@@H]1C#N,.,.,2.2,.,.,.
O=C(O)C1=CCC=CC1C(=O)O (centres undefined),1.0,.,67.5*,.,16.0,.
CC(=O)Nc1cccc(NC(=O)c2cccc(Cl)c2)c1,1.8,.,-1.5,.,-0.9,.
COc1cc(/C=C(\C#N)C(=O)Nc2cccc(C(=O)O)c2)ccc1OCc1ccc(F)cc1,-5.4,-1.4,5.4,6.9,2.9,-6.4
CCOc1cccc(NC(=O)CSc2sc3c(O)cc(=O)[nH]c3c2C#N)c1,5.5,6.7,16.1,99.1*,.,-7.7
SMILES,N-glyco inh,CDK5 p35 inh,CASP6 VEID inh,ALR inh,NSD2 inh,Mot1-301 SUMO
O=C(NCc1ccccc1)c1cccc(COc2ccc3c(c2)CCC3)c1,-10.9,1.1,.,.,-1.5,1.4
C/C=C/C(=O)Nc1nnc(-c2ccccc2C)s1,-3.4,-1.7,-1.4,98.1*,-0.5,4.5
CN(C)CCN1C(=O)c2cccc3cc([N+](=O)[O-])cc(c23)C1=O,43.2*,0.9,1.9,.,8.5,.
CCOC(=O)c1sc(NC(=O)CCN2CCCCCC2)c(C(=O)OCC)c1C,-1.4,-0.6,-4.5,97.4*,-1.8,14.2
Clc1ccc(C2=NNC(=NCc3ccc4c(c3)OCO4)SC2)cc1,-0.4,-0.4,-0.8,0.0,2.0,95.5
CCOC(=O)N/N=C\c1ccc(OC(=O)c2ccco2)cc1,0.5,-0.5,1.3,6.9,-0.6,7.9
COC(=O)[C@H]1[C@H]2C[C@@H]3c4[nH]c5cc(OC)ccc5c4CCN3C[C@H]2C[C@@H](OC(=O)c2cc(OC)c(OC)c(OC)c2)[C@@H]1OC,-3.6,2.6,3.5,-18.5,.,350.9*
CC(C)c1ccc(NC2CCCN(C(=O)c3ccoc3)C2)cc1 (centres undefined),-0.6,-1.3,-4.3,98.7*,.,-10.3
Cc1cccc(NC(=S)NCCC(C)C)c1,1.8,0.8,.,92.0*,-2.3,-7.5
Cc1ccccc1NCCNc1ccccc1C,-0.6,1.2,.,98.8*,0.8,12.2
Cn1c(N)c(N=Cc2ccccc2)c(=O)n(C)c1=O,2.7,0.2,-1.9,.,1.2,.
O=C(C[C@H]1C=C[C@@H](NC(=O)C2CCC2)[C@H](CO)O1)NCc1ccncc1,.,.,0.0,.,.,.
CCCNC(=O)Nc1ccc2c(c1)OC[C@@H](C)N(Cc1ccccc1)C[C@@H](C)[C@H](OC)CN(C)C2=O,.,.,-1.7,.,.,.
NC(=O)C1CCN(C(=O)COc2ccc(Nc3ccccc3)cc2)CC1,0.5,0.8,-3.6,99.5*,-18.2,-24.8
Cc1ccc(SCC(=O)c2ccc(CC(=O)O)s2)cc1,-2.6,.,64.5*,.,16.2,6.4
CN(C)CCCN1C(=O)c2cccc3cccc(c23)C1=O,115.5*,0.4,0.7,-5.2,24.2,16.3
COc1ccccc1-c1nnc2n1N=C(c1ccc(O)c(O)c1)CS2,10.2,0.5,.,99.0*,56.0*,-14.5
CC(C#N)(Nc1ccc(Cl)cc1)c1cccnc1 (centres undefined),3.5,-0.6,.,-11.0,-5.4,306.2*
C[C@@H]1CN([C@H](C)CO)C(=O)CCCn2nncc2CO[C@@H]1CN(C)C(=O)Nc1ccc(F)cc1,.,.,-1.4,.,.,.
COc1ccc(NC(=O)/C(Cl)=C(/Cl)S(=O)Cc2ccccc2)cn1 (centres undefined),-18.1,0.8,.,-6.5,9.4,34.1
O=C(Cc1ccccc1)NNc1c2ccccc2nc2ccccc12,0.3,-2.5,.,98.5*,2.3,-15.8

# Source: PubChem (Broad Institute)
